Source: PubChem
a7 integrin act: integrin-mediated muscular dystrophy alleviation activation; alpha7betagal myoblasts, beta-gal FDG fluorescence, 48 h; Potency, µM (titrated, usually from 38.3 µM), without a hit: at the highest dose activation, usual class: activators; actives 0.064% (n = 350,000); AID 624291;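 further: potency means the concentration at half of the fitted maximal effect; 100% = response of the positive control SU9516; nearly all actives have a fitted effect of over 60% in size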
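alpha7betagal+/- myoblasts (passage 13, 250/well) treated 48 h at 37C with compounds at 1:260 dilution of DMSO stock. Lysed, then beta-galactosidase activity read as FDG fluorescence (ex 480/em 540) after 30 min, with pre-read for autofluorescence.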
Tb PFK inh: T. brucei PFK enzyme inhibition; O15648; T. brucei PFK, ADP-Glo luminescence; Potency, µM (series often up to 57.5 µM), for inactives: top-dose activity, negative = inhibition, most hits filed as inhibitors; actives 0.17% (n = 330,000); AID 485367;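 further: potency means the concentration at half of the fitted maximal effect; 0% = uninhibited 1x PFK enzyme wells and -100% = no-enzyme wells; nearly all actives have a fitted effect of over 60% in size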
Target sequence (O15648 whole entry, looked up): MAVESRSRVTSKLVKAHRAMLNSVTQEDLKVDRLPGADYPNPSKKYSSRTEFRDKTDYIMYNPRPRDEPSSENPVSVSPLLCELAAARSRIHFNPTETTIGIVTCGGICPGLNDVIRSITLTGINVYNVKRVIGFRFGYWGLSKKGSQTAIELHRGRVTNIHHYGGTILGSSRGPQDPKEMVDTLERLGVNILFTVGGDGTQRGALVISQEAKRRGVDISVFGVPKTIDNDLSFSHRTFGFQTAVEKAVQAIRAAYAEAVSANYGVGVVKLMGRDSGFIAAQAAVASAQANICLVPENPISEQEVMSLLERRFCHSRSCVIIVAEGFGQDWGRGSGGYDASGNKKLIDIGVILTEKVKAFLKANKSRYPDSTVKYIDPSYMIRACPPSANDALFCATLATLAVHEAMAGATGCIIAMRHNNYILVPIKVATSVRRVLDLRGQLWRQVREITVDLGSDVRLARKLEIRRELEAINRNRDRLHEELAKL
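Activity is normalized to no-enzyme wells (full inhibition) and 1.25 nM enzyme wells (no inhibition). Reaction: 0.5 mM F6P, 0.1 mM ATP, 45 min RT, ADP-Glo luminescence; concentration-response curves fitted and classed by quality.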
A-T KAP1 phos: potential ataxia-telangiectasia treatments restoring KAP-1 phosphorylation. F2112 A-T fibroblasts, KAP-1 phosphorylation AlphaLISA; neocarzinostatin DNA damage 30 min before lysis. Potency, µM (doses to about 57.5 µM), inactives show at the highest dose activation, hits mostly activators. actives 0.19% (n = 320,000). AID 485349; further: potency means the concentration at half of the fitted maximal effect; % of control where 0% means no effect; nearly all actives have a fitted effect of over 45% in size
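hTERT-immortalized A-T patient fibroblasts (F2112), 500 cells/well in OPTI-MEM, 1% FBS, got compounds for 60 min, then NCS for 30 min at 37C. Lysates were then assayed for phospho-KAP-1 by AlphaLISA (anti-pKAP1 donor, anti-KAP1 acceptor beads), 6 hr at 25C.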
TCR act: T cell receptor activation | primary human leukocytes, anti-CD3, IL-2 HTRF, 48 h | Potency, µM (top dose mostly 9.22 µM), without a hit: at the top dose activation of IL-2 secretion, most hits filed as activators | 330,000 tested, under 10 active | AID 504894; further: % of control where 0% means no effect
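48 hr co-incubation of compounds, a-CD3 beads and primary human leukocytes; IL-2 quantified homogeneously by HTRF with anti-IL-2 K and d2 conjugates.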
PKM2 act: increases activity of human pyruvate kinase M2; actives 0.34% (n = 260,000); P14618; Potency, µM (doses to about 57.5 µM), inactives show at the highest dose activation, actives largely listed as activators; purified PKM2, Kinase-Glo ATP luminescence, activation; response scale: 0% is enzyme alone, no compound; AID 1631; further: potency means the concentration at half of the fitted maximal effect; on the % scale 0 is the no-effect control and ±100 the full control effect; nearly all actives have a fitted effect of over 55% in size
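Purified hPK-M2 (>95%) run at intermediate activity with 0.1 mM ADP and 0.5 mM PEP in 50 mM imidazole pH 7.2, KCl, MgCl2; 1 h room temperature. ATP formed read by Kinase-Glo luminescence; normalized to uninhibited and no-enzyme controls.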
IL2 activator: activates IL-2 in a cell-based reporter assay; IL-2 activation reporter assay, cell-based qHTS; stimulated with anti-CD3/CD4/CD28 beads; in transgenic mouse T cells; activation, % (series mostly up to about 46 µM); actives 0.065% (n = 360,000); AID 652025; in the data active means activation above about 50%; inconclusive means mostly about 30% to 49%; further: 0% is about no effect
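Readout: EGFP and DsRed signals by fluorescent plate cytometry. Unstimulated transgenic mouse T cells received compound 60 min before antibody-bead stimulation, then incubated 18 h at 37 degrees C.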
Active calls of the source: *; [ ] = remark or other dose. A selection: hits, their analogues and other compounds. The true share with any hit is near 0.69%. Unless noted, the call rests on the fitted dose curve; in most records, active means well fitted curve in the direction sought with a large enough effect; inconclusive means small, poorly fitted or top-dose-only effect, or another doubt; inactive means no such curve, though single readings can be large; an effect the other way counts as inactive or inconclusive.

For C=CCn1c(SCc2nc3ccccc3c(=O)[nH]2)nc2scc(C3CC3)c2c1=O the results were a7 integrin act 3%, Tb PFK inh 1%, A-T KAP1 phos 6%, TCR act -3%, PKM2 act 3.5µM* and IL2 activator -3.
Screening COc1ccc(/C=N/Nc2nn3cnnc3c3ccccc23)cc1 returned a7 integrin act -8%, Tb PFK inh 5%, A-T KAP1 phos 45µM*, TCR act 9%, PKM2 act 11% and IL2 activator -1.
Screening CCc1nc(C)cc2c1sc1ccccc12 returned a7 integrin act 3%, Tb PFK inh -4%, A-T KAP1 phos 20µM*, TCR act 1%, PKM2 act -6% and IL2 activator 0.
Screening COc1ccccc1CNC(=O)N1CCN(S(=O)(=O)c2ccc(C)cc2)CC1 returned a7 integrin act -8%, Tb PFK inh -3%, A-T KAP1 phos 2%, TCR act -6%, PKM2 act inconclusive and IL2 activator 1.
Screening CCN1C(=O)/C(=C/c2ccc(C)o2)N(C)C1=S returned a7 integrin act 6%, Tb PFK inh -10%, A-T KAP1 phos 14%, TCR act -3%[46.1 µM], PKM2 act inconclusive and IL2 activator -1.
Screening CS(=O)(=O)N1CCN(C(=O)c2ccc3c(c2)OCCO3)CC1 returned a7 integrin act 12%, Tb PFK inh -4%, A-T KAP1 phos 3%, TCR act 2%, PKM2 act 9% and IL2 activator 0.
For CCCn1c(-c2ccc(F)cc2)nc2c(NCC3CCN(C)CC3)nc(C)nc21 the results were PKM2 act 0%.
Screening N#C/C(=C\c1cccc(Cl)c1)C(=O)c1ccccc1 returned a7 integrin act -19%, Tb PFK inh 13%, A-T KAP1 phos 1%, TCR act 0%, PKM2 act 20µM* and IL2 activator -2.
CC(C)OP(=O)(c1ccc(N(C)C)cc1)C(O)c1ccc(C(C)C)cc1 (configuration not stated) was read as a7 integrin act -63%, Tb PFK inh 11%, A-T KAP1 phos -9%, TCR act -4% and IL2 activator -2.
For O=[N+]([O-])c1ccccc1/C=N/n1c(-c2ccccc2)n[nH]c1=S the results were a7 integrin act 11%, Tb PFK inh 2%, A-T KAP1 phos -14%, TCR act -2%, PKM2 act -24% and IL2 activator 1.
For CCN(CC)CC(=O)N1N=C(c2cccs2)CC1c1ccco1 (configuration not stated) the results were a7 integrin act 13%, Tb PFK inh 1%, A-T KAP1 phos -6%, TCR act -4%, PKM2 act -2% and IL2 activator 1.
`CCOC(=O)c1c(-c2ccc(C)o2)csc1NC(=O)CSc1nncs1` gave a7 integrin act -57%, Tb PFK inh inconclusive, A-T KAP1 phos 1%, TCR act -6%, PKM2 act 8.9µM* and IL2 activator -1.
`CSCCOC(=O)c1[nH]c2c(c1C)C(=O)CC(c1ccco1)C2` (configuration not stated) gave a7 integrin act -45%, Tb PFK inh inconclusive, A-T KAP1 phos -3%, TCR act 3%, PKM2 act 22µM* and IL2 activator -4.
C/C=C\C=C/C(=O)Nc1cccc(C2=NOC3(C2)C[C@@H](C(N)=O)N(C(=O)COc2ccc(Cl)cc2)C3)c1 (some centres not stated) was read as a7 integrin act -28%, Tb PFK inh -14%, A-T KAP1 phos 3.2µM*, TCR act -1%, PKM2 act 16µM* and IL2 activator 0.
`COc1ccc(CC(=O)Nc2ccc(S(=O)(=O)Nc3nccs3)cc2)cc1` gave a7 integrin act -27%, Tb PFK inh inconclusive, A-T KAP1 phos -1%, TCR act 3%, PKM2 act 14µM* and IL2 activator 2.
Screening COC(=O)[C@@]1(Cc2ccc(F)cc2)[C@H]2c3cc(C(=O)N(C)C)n(Cc4ccc(C)o4)c3C[C@H]2CN1C(=O)c1ccccc1 returned PKM2 act 7.1µM* and IL2 activator -1.
